Experimental data from PubChem BioAssay AID624330 (Southern Research Specialized Biocontainment Screening …, 2012).
About 2,100 (0.62%) of roughly 340,000 compounds were called active.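 The calls were made as follows: active = first-screen hits whose inhibition reached a set limit at any dose in the follow-up dose series; inconclusive = inhibition above the set first-screen limit but never retested; inactive = the rest.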 A selection follows. Potency and affinity values are given separately.

Target: Rac GTPase-activating protein 1 (Homo sapiens) (UniProt Q9H0H5)
Sequence (Q9H0H5 whole entry, looked up): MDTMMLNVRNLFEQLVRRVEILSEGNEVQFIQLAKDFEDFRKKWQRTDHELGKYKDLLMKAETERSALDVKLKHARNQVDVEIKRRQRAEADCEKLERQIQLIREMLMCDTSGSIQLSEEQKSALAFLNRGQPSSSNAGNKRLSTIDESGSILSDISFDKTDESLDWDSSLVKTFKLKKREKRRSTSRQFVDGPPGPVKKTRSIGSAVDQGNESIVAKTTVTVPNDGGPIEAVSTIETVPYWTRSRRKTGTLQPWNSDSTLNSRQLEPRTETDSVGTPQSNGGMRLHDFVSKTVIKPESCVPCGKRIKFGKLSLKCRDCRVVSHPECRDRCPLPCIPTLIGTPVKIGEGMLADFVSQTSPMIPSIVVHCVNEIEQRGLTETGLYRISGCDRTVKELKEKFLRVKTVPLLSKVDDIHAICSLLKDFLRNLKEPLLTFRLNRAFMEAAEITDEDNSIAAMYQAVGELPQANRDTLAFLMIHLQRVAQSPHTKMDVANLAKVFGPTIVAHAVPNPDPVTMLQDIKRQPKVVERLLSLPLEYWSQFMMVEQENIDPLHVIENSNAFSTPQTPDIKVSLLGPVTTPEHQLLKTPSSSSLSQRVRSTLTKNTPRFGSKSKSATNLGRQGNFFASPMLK
Test: MgcRacGAP GTPase-activating activity inhibitors, confirmation, biochemical, ADP Hunter fluorescence, primary and confirmatory (AID 624330);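 also: fluorescence reports GDP produced by GAP-driven GTP hydrolysis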
Settings: MgcRacGAP-stimulated Rac1 GTP hydrolysis, at 30 µM, stronger effect = higher value, GST-tagged Rac1 F28L mutant substrate

inhibition, inactive:
CCCCOc1ccc(/C=C/C(=O)N(CC)CC(=O)Nc2ccc3c(c2)OCCO3)cc1OC 11.7%
C/C(Cn1nc([N+](=O)[O-])cc1C)=N\NC(=O)COc1ccc(Cl)cc1Cl 6.26%
Cc1ccccc1NC(=O)c1c(C)nn(-c2ccccc2)c1Cl 8.16%
O=C(CSc1ncccn1)NCC1CCCO1 (stereo not drawn) 4.06%
COc1cc(/C=N/Nc2nc3ccccc3[nH]c2=O)ccc1O 15.8%
COc1cc(OC)c(OC)cc1/C=N/Nc1nc2ccccc2[nH]1 12.8%
COc1cc(/C=N\Nc2nc3ccccc3[nH]2)cc(OC)c1OC 29%
COc1ccc(O)c(/C=N/Nc2nc3ccccc3[nH]2)c1 1.94%
COc1ccc(NC(=O)c2c(C)nn(Cc3ccccc3)c2Cl)cc1S(=O)(=O)N1CCOCC1 2.08%
Cc1ccc(S(=O)(=O)N2CCC(C(=O)OC(C)C(=O)N3CCOCC3)CC2)cc1 (stereo not drawn) 4.25%
CCc1ccc(NC(=O)c2n[nH]c(=O)c3ccccc23)cc1 2.23%
COc1ccc(N2CCN(C(=O)CCN3C(=O)C4C5C=CC(C5)C4C3=O)CC2)cc1 (stereo not drawn) 10.9%
CCn1cc(CNC(=O)C2CCC(=O)N(CCc3cccc(F)c3)C2)cn1 (stereo not drawn) 4.69%
CCCNC(=O)COC(=O)C1CCN(S(=O)(=O)c2ccc3c(c2)OCCO3)CC1 2.29%
O=C(CN1CCN(c2ccc(F)cc2)CC1)NCC1CCCO1 (stereo not drawn) 12.3%
O=C(CCCC(=O)NCC1CCCO1)NCC1CCCO1 (stereo not drawn) 7.04%
COc1ccccc1CC(=O)NCC1CCCO1 (stereo not drawn) 14.3%
O=C(CSCSCC(=O)NCC1CCCO1)NCC1CCCO1 (stereo not drawn) 9.35%
Cc1cccc(C(C)C)c1NC(=O)Cc1ccc(S(=O)(=O)N2CCOCC2)s1 6.93%
COCCC(=O)N1CCCC(CCC(=O)NCc2ccc(F)c(F)c2)C1 (stereo not drawn) 4.17%
COc1ccc2nc3cc([N+](=O)[O-])ccc3c(NNc3ccc([N+](=O)[O-])cc3)c2c1 1.37%
COc1cc2c(cc1OC)-c1cc(NC3CC3)nc(=O)n1CC2 3.36%
Cc1ccc(NC(=O)c2csc(-c3ccccc3)c2C)cc1 9.66%
CCOC(=O)c1c(C)[nH]c(C(=O)N2CCN(CC)CC2)c1C 2.01%
CCOC(=O)c1c(C)[nH]c(C(=O)CN2CCOCC2)c1C 2.51%
COC(=O)c1cc(OC)c(OC)cc1NC(=O)c1cc(OC)cc(OC)c1 -0.7%
CCOc1ccccc1N1CCN(Cc2ccco2)CC1 14.9%
CCOc1ccccc1N1CCN(C(=O)CC(C)(C)C)CC1 -0.74%
CCC(=O)c1cn(CC(=O)Nc2cc(C)ccc2C)c2ccccc12 13.6%
O=C(CNC(=O)c1ccc(Br)o1)NNC(=O)c1ccccc1O 6.63%
CCOc1c(Cl)cc(CNc2ccc(N3CCCC3)cc2)cc1OC 36.9%
COc1cc(CC(=O)Nc2ccc(N3CCOCC3)cc2)cc(OC)c1OC 4.24%
CCOc1cc(CNc2ccc3c(c2)OCCO3)cc(Br)c1OC 23.8%
CCOc1cc(CNc2ccccc2)cc(Br)c1OCC(=O)NC(C)(C)C 6.03%
CCOc1cc(CNc2ccc(Br)cc2)cc(Br)c1OCC(=O)NC(C)(C)C -3.09%
CCOc1cc(C(=O)Nc2ccc(N3CCOCC3)cc2)cc(Br)c1OC 2.59%
COc1cc(CNc2ccc(N3CCCC3)cc2)cc(Cl)c1OC 1.89%
CCOc1cc(CNc2ccc3c(c2)OCCO3)cc(Br)c1OCC 30%
COCCNC(=O)/C(C#N)=C/c1ccc(O)cc1 15.1%
CC(C)CCc1noc(CN2CCC(C(=O)N3CCOCC3)CC2)n1 7.77%
Cc1cccc(C2NS(=O)(=O)N=C2N)c1 (stereo not drawn) 4.81%
NC(=O)c1c(NC(=O)C2c3ccccc3Oc3ccccc32)sc2c1CCCCC2 10.9%
Oc1c(C=C2N=c3ccccc3=N2)sc(=S)n1-c1ccc2ccccc2c1 9.34%
O=C(CN(c1ccccc1)S(=O)(=O)c1ccccc1)Nc1ccc(F)cc1 -5.62%
Cc1ccc(NC(=O)c2ccccc2F)cc1S(=O)(=O)N1CCCCCC1 -2.21%
CCn1c(CSc2nc3ccccc3s2)nnc1SCC(=O)c1ccc(O)cc1O 6.52%
CCn1c(CSc2nc3ccccc3s2)nnc1SCC(=O)c1ccc(Cl)cc1 -0.25%
COc1ccccc1N(CC(=O)NCC1CCCO1)C(=O)CCC(=O)Nc1cc(C)on1 (stereo not drawn) 2.95%
COc1ccc(-c2noc(CN(C)Cc3ccccc3)n2)cc1 15.4%
O=C(CCSCc1ccccc1Cl)NC1CCCCC1 5.37%
COc1ccccc1Nc1ccc(NS(=O)(=O)c2ccc(C(C)=O)cc2)cc1 23.2%
O=C(O)c1cc2cc(S(=O)(=O)O)ccc2cc1O 6.33%
Nc1ccc2c(O)cc(S(=O)(=O)O)cc2c1 19.4%
Nc1cc(S(=O)(=O)O)cc2ccc(S(=O)(=O)O)cc12 6.2%
Nc1cccc2cc(S(=O)(=O)O)ccc12 20.9%
COc1ccccc1Nc1ccc(N)cc1 10.5%
O=Nc1c(O)ccc2cc(S(=O)(=O)O)ccc12 13.3%
O=P(c1ccccc1)(c1ccccc1)c1cc(S(=O)(=O)O)ccc1O 5.95%
CCc1ccccc1NC(=O)c1ccc(NCCc2ccccc2)c([N+](=O)[O-])c1 10.6%
C/C(=N\NC(=O)c1cccs1)C(C)(C)C -0.86%
O=C(Nc1cccc(F)c1)Nc1ccnn1C1CCN(C(=O)c2ccccn2)CC1 4.39%
CC1CCCCC1NC(=O)c1ccco1 (stereo not drawn) 0.81%
COc1cccc(Oc2ccc3nnc(C(F)(F)F)n3n2)c1 -1.34%
C[C@@H](O)CNC(=O)c1[nH]cnc1C(=O)Nc1cccc(Cl)c1 16.2%
Nc1ccccc1-c1n[nH]c(=S)s1 25.6%
CCN(c1ccc(OC)cc1)S(=O)(=O)c1nnc(NC(=O)C(C)C)s1 3.54%
O=C(O)c1ccccc1C(=O)c1ccc(-c2ccccc2)cc1 8.16%
CCN1CCN(c2ccc(S(=O)(=O)N3CCOCC3)cc2NC(=O)c2ccccc2SC)CC1 3.45%
CCC(=O)Nc1cc(-c2nn(C)c(=O)c3ccccc23)ccc1OC 5.48%
O=C(COc1ncnc2cc([N+](=O)[O-])ccc12)NCCc1ccc(Cl)cc1 -7.58%
Cc1ccc(NC(=O)c2cc(NC(=O)c3ccco3)ccc2N2CCOCC2)cc1Cl -19.1%
CC(=O)Nc1ccc2c(O)cc(S(=O)(=O)O)cc2c1 6.64%
Cc1cc(=O)oc2cc(Nc3ccccc3)ccc12 6.98%
Nc1ccc(C(=O)Nc2ccc3c(O)cc(S(=O)(=O)O)cc3c2)cc1 14.1%
O=S(=O)(c1ccccc1)c1cc(O)ccc1O 6.16%
Cc1ccc(S(=O)(=O)Nc2ccc(O)c(S(=O)(=O)c3ccc(C)cc3)c2)cc1 6.97%
O=S(=O)(O)c1cccc2cccc(Nc3ccccc3)c12 13.4%
CCCN(CCC)C(=O)C1CCCN(S(=O)(=O)c2ccc3c(c2)oc(=O)n3C)C1 (stereo not drawn) 7.01%
O=C(COC(=O)Cc1ccc(Br)cc1)NC1CC1 4.98%
O=C(COc1ccc(Cl)cc1)N(Cc1ccccc1)c1nc(-c2ccccc2)cs1 9.03%
O=c1n(-c2ccccc2)c(=O)n2n1CCCC2 -0.32%
CCCCN(CC)CCCNC(=O)CC1Oc2ccccc2NC1=O (stereo not drawn) 0.11%
CCOc1ccccc1C(C(=O)NC1CCCC1)N(Cc1ccco1)C(=O)CNC(=O)c1ccco1 (stereo not drawn) 5.39%
O=C(CN1c2ccccc2Sc2ccccc21)NNC(=S)Nc1ccc(Cl)cc1 15.4%
CCOC(=O)C(CO)(NC(C)=O)C(=O)OCC 3.77%
COc1ccccc1OCc1cc(C(=O)N2CC3C[C@@H]4CC2C[C@H](C3)C4)no1 3.59%
CN(C)CCNC(C(=O)Nc1cc(Cl)cc(Cl)c1)c1ccccc1 (stereo not drawn) 5.37%
CCOc1ccccc1NC(=O)C(NCCc1ccc(OC)cc1)c1ccccc1 (stereo not drawn) -0.19%
CCC(C(=O)Nc1cccc(C(F)(F)F)c1)c1ccccc1 (stereo not drawn) 17.9%
CCOc1ccccc1NC(=O)C(OC(=O)C1CC1)c1ccccc1 (stereo not drawn) -2.99%
CCOc1ccccc1NC(=O)C(OC(=O)c1ccccc1)c1ccccc1 (stereo not drawn) 12.2%
CCOc1ccccc1NC(=O)C(NCC1CCCCC1)c1ccccc1 (stereo not drawn) 4.44%
CC(NC(=O)c1ccco1)C(=O)N1CCCCC1 (stereo not drawn) 3.98%
O=C(COC(=O)c1cccnc1Cl)NC1CCCCC1 4.82%
CC(C)Cc1cc(C(=O)N2CCN(c3ccc(F)cc3)CC2)no1 0.62%
COc1cccc(C(=O)NC(=S)Nc2ccccc2N2CCOCC2)c1 6.71%
COc1ccc(C)cc1S(=O)(=O)N1CCC(C(=O)NCCc2ccccc2)CC1 14.5%
COC(=O)c1ccc(Cl)c(NC(=O)CSc2nnc(-c3ccncc3)o2)c1 4.07%
